In the supplement of paper PMC11732987, “Enantioselective OTUD7B fragment discovery through chemoproteomics screening and high-throughput optimisation” (Communications Chemistry, 2025):

Legend:
Assay in all cases: log2 ratio of Biotin-Ahx-Ub-VS probe labelling (fragment/DMSO); higher = less target engagement (more negative = stronger competition), active = hit call of the paper (q ≤ 0.05, log2 ratio ≤ -1)
Conditions in all cases: compound concentration: 200 uM; treatment time: 3 h
[1] = target: T1, ALG13 (UniProt Q9NP73)
T1 sequence (whole entry): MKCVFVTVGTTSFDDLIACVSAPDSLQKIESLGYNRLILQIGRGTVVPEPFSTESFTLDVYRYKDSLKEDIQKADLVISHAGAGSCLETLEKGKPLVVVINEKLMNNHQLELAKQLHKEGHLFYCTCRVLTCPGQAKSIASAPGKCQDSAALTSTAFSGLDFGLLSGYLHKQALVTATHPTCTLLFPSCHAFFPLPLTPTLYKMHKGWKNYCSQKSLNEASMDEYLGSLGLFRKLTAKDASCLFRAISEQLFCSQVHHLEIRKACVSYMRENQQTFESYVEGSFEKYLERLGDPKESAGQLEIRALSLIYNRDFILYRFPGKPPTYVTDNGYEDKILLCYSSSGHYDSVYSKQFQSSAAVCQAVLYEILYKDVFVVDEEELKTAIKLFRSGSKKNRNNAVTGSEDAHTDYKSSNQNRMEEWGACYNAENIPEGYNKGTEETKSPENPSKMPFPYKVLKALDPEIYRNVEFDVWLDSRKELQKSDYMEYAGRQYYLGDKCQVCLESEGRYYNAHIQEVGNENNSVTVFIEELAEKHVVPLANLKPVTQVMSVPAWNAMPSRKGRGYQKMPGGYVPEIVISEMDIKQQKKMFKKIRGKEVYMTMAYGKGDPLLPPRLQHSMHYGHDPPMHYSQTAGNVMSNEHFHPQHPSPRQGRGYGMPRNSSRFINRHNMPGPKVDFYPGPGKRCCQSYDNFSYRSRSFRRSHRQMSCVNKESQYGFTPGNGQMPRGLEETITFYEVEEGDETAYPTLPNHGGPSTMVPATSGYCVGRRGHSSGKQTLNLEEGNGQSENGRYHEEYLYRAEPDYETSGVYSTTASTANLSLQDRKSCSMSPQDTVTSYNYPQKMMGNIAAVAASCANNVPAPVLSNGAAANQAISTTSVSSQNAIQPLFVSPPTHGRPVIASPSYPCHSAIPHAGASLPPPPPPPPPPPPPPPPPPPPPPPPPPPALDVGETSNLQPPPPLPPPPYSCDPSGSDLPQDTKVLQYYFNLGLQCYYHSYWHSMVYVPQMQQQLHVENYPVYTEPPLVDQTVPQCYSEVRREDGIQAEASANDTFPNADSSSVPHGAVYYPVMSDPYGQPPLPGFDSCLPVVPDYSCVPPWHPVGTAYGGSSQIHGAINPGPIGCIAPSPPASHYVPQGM
In short: (§1)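 Fragment (200 µM) or vehicle was incubated for 3 h with triplicate HEK293T lysate samples of 495 µg, which were then treated with Biotin-Ahx-Ub-VS at 0.5 µM final for 1 h. Labelled DUBs were enriched on NeutrAvidin, digested with LysC and trypsin, and analysed by diaPASEF LC-MS/MS. Values are average log2 fragment/vehicle ratios from an unpaired t-test on global-median-normalised Spectronaut label-free quantities, using proteins with ≥2 unique peptides.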

[2] = target: ATXN3 (UniProt P54252)
Chain of ATXN3 (P54252 whole entry): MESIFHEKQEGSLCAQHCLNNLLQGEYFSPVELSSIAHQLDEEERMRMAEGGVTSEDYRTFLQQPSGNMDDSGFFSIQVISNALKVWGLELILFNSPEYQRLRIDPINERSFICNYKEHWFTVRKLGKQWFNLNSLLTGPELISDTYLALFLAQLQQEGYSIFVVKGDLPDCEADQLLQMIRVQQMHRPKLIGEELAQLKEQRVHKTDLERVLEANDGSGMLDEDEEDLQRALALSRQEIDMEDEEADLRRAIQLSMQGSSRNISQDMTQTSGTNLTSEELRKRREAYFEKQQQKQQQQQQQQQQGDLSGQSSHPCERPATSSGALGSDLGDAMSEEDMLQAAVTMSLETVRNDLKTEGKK
In short: as §1

[3] = target: T2, BAP1 (UniProt Q92560)
T2 sequence (whole entry): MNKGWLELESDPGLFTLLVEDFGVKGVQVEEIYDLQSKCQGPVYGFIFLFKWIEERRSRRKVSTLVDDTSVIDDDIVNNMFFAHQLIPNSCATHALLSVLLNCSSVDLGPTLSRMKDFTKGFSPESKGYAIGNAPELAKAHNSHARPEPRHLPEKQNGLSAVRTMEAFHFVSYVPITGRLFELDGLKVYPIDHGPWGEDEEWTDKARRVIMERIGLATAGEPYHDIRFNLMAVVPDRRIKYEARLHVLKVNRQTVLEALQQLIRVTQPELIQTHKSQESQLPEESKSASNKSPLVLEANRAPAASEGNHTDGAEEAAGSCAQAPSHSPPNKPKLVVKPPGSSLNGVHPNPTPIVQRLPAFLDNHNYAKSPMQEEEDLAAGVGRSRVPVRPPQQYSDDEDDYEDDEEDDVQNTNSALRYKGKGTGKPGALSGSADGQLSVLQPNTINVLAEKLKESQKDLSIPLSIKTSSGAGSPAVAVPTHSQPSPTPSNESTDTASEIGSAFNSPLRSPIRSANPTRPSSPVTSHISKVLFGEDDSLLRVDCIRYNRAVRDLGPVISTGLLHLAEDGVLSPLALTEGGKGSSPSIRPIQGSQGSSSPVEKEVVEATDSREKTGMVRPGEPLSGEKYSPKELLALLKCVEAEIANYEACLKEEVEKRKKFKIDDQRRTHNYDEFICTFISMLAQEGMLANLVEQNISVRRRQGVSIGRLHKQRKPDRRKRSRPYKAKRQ
In short: as §1

[4] = target: EIF3F (UniProt O00303)
Chain of EIF3F (O00303 whole entry): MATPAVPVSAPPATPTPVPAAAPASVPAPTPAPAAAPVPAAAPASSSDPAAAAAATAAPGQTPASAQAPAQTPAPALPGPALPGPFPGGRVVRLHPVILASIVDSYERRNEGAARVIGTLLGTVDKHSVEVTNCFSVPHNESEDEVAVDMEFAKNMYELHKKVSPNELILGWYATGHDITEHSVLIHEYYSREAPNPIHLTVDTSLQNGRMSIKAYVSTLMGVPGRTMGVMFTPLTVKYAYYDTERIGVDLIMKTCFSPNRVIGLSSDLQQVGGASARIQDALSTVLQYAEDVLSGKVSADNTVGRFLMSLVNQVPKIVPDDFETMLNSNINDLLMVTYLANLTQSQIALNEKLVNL
In short: as §1

[5] = target: EIF3H (UniProt O15372)
Chain of EIF3H (O15372 whole entry): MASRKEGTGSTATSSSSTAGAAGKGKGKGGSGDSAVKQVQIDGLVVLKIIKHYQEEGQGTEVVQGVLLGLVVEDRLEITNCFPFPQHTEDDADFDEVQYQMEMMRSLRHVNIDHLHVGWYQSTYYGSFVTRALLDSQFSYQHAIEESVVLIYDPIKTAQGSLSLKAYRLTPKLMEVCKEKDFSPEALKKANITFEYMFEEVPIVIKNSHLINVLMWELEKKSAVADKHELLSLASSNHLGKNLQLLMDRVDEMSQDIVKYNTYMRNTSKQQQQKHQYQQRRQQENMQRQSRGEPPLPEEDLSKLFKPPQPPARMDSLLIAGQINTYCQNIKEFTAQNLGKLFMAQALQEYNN
In short: as §1

[6] = target: T3, FAM105A (UniProt Q9NUU6)
T3 sequence (whole entry): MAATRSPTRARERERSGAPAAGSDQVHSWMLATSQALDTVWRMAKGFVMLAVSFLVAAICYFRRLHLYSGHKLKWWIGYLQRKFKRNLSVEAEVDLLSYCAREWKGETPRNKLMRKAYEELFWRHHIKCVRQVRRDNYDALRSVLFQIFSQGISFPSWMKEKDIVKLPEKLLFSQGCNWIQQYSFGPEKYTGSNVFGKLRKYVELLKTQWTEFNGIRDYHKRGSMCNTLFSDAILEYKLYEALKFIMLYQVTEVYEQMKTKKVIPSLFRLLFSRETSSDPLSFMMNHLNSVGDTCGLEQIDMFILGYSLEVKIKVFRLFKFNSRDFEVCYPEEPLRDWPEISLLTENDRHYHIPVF
In short: as §1

[7] = target: OTUB1 (UniProt Q96FW1)
Chain of OTUB1 (Q96FW1 whole entry): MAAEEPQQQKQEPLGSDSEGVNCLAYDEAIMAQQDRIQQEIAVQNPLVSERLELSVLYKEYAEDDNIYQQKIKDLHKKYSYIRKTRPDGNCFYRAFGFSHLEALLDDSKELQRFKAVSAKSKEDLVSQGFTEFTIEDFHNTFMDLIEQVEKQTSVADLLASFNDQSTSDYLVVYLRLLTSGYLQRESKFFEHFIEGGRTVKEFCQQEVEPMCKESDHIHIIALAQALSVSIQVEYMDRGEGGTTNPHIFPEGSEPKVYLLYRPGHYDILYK
In short: as §1

[8] = target: T4, OTUD4 (UniProt Q01804)
T4 sequence (whole entry): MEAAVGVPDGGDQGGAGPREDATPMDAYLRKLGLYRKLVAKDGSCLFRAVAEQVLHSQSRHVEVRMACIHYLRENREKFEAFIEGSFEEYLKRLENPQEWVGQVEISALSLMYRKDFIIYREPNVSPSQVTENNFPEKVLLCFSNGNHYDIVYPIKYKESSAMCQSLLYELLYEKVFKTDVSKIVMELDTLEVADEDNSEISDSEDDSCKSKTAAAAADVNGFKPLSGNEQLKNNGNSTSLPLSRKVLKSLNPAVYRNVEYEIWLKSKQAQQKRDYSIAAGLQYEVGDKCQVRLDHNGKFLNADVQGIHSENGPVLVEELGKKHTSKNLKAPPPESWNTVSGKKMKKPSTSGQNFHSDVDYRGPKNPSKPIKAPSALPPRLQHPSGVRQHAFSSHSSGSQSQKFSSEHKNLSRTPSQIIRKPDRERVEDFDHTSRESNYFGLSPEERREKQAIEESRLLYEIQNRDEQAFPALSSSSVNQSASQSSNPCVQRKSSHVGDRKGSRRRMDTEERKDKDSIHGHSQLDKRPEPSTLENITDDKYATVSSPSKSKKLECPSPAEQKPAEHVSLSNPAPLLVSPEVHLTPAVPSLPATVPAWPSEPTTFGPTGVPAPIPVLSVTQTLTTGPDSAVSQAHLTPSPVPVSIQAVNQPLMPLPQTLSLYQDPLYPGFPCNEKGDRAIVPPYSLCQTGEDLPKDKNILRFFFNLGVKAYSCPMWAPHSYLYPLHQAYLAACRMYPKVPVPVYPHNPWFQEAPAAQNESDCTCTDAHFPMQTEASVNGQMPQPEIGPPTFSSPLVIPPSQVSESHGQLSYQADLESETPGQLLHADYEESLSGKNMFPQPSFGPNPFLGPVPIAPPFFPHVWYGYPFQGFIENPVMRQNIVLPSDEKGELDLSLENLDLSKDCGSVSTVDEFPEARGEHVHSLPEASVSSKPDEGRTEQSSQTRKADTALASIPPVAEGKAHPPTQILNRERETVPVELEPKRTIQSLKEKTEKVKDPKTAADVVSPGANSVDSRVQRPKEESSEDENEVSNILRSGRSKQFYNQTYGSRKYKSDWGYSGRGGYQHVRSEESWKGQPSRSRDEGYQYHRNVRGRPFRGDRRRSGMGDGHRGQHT
In short: as §1

[9] = target: T5, OTUD5 (UniProt Q96G74)
T5 sequence (whole entry): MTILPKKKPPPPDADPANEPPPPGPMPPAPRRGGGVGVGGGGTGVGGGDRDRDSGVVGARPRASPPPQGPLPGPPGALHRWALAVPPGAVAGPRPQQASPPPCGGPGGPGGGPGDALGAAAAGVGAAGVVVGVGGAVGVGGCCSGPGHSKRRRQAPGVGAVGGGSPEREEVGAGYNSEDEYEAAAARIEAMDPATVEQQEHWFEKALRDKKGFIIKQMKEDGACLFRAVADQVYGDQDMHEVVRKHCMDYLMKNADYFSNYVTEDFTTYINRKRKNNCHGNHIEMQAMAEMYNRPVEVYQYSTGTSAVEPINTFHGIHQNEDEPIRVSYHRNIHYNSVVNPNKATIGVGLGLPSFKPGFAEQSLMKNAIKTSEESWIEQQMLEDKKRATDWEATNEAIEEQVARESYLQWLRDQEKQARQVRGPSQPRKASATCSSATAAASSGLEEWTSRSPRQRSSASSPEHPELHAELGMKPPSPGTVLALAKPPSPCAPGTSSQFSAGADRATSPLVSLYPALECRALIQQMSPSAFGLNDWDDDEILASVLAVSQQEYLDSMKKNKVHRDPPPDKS
In short: as §1

Measured: log2 ratio of Biotin-Ahx-Ub-VS probe labelling

O=C(CCl)N1CCOCCC1c1ccccc1 (centres undefined)
inactive: [1] -0.00764 | [2] 0.117 | [3] -0.446 | [4] -0.267 | [5] 0.204 | [6] 0.0466 | [7] -0.0821 | [8] -0.0459 | [9] 0.0776
